Screens (PubChem)
Shown are actives, neighbours in structure and some others; about 4.1% of the full set was active somewhere.
CHT PAM: allosterically activates the human high affinity choline transporter; Q9GZV3; CHT-expressing cells, membrane potential dye, choline EC20; hits give high values; LV-AA mutant CHT in HEK293 cells; B-score at 10 µM; 310,000 compounds, 0.49% hits;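 active means initial fluorescence not abnormally high and integrated response B-score, plate-corrected, over 3 SD above library mean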
MEKK2mut PB1 HTS: signal of MEK5 binding to mutant human MEKK2 PB1 domain; bead flow cytometry, Alexa488-MEK5 binding to MEKK2 mutant; percent response, % at 10 µM; 290,000 compounds, 0.35% hits; AID 1530; in the data active means percent response above about 24%, passing the limit was not always enough
MEKK2wt PB1 HTS: raises or lowers MEK5 binding to wildtype human MEKK2 PB1 domain | AID 1531 | Q9Y2U5 | 290,000 compounds, 1.1% hits | bead flow cytometry, Alexa488-MEK5 binding to MEKK2 WT; actives lie on both sides | binding response (% of control), % at 10 µM; in the data active means binding response below about 67% or above about 130%
CHT block: human CHT choline transport inhibition; CHT-expressing cells, membrane potential dye, choline response; hits give low values; AID 488975; Q9GZV3; B-score at 10 µM; 310,000 compounds, 0.86% hits;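 active means B-score over 3 SD under the library average, and starting fluorescence ratio not unusually high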;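 further: choline stimulus applied at its EC90 after an EC20 pre-addition; B-score computed on integrated fluorescence ratio after choline addition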
SUMO Mot1 rescue: SUMOylation pathway inhibition by Mot1-301 growth rescue | growth rescue, % at 18.8 µM | AID 2716 | 320,000 compounds, 1% hits | S. cerevisiae Mot1-301 growth rescue, ATP luminescence, 38.5C; percent above DMSO median, 100 means doubled;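 active means every valid replicate shows activation above 250% relative to neutral control wells; inactive means the rest, any valid replicate at or below 250%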
MEKK3 PB1 HTS: modulators (inhibitors or enhancers) of MEK5 binding to human MEKK3 PB1 domain; bead-based flow cytometry, Alexa488-MEK5 binding to MEKK3; actives lie on both sides; 0 = blocked by unlabeled MEK5, 100 = vehicle; binding response (% of control), % at 10 µM; 290,000 compounds, 1.4% hits; AID 1529;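 active means binding response more than 3 SD above or below the average of its plate-row segment, actives on both sides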;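 further: Alexa488 bead fluorescence after subtracting the streptavidin-only scavenger bead signal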
Target sequence (Q99759 whole entry, looked up, the tested form may be a part): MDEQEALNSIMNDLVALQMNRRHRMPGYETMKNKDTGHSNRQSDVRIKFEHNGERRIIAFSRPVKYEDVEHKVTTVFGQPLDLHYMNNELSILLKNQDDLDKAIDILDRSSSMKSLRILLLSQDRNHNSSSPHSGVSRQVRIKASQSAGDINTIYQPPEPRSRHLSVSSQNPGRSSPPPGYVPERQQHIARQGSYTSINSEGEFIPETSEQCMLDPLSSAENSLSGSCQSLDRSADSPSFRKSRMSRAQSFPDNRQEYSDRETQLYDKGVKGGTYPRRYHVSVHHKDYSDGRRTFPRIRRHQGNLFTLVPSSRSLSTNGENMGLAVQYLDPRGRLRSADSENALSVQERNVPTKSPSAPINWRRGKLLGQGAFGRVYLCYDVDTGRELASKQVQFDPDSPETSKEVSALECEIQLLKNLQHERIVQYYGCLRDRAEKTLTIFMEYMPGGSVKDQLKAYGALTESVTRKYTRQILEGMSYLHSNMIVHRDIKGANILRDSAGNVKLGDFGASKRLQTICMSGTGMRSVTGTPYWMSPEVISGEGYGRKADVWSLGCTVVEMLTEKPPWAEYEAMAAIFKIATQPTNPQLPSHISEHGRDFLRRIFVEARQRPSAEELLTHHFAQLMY
CHT block conf: confirmation of human choline transporter CHT inhibitors; shares compounds with CHT block; CHT-expressing cells, choline membrane potential dye; LV-to-AA substituted CHT, HEK293 cells; CHT activity remaining % of control (hits give low values), % at 10 µM; 2,400 compounds, 70% hits; AID 493221;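 active means choline transporter activity left, mean of duplicates at 10 µM, below buffer-only control mean minus 3 SD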;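 further: depolarization triggered by choline at its EC90 following an EC20 pre-addition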
HEK293 MPD ctr: CHT inhibitor counter-screen hit in parental HEK293 cells; 2,400 compounds, 4% hits; membrane potential dye, choline response; active = decrease or increase beyond buffer ±3SD; shares compounds with CHT block; membrane potential ratio readout (active if shifted either direction beyond buffer ±3SD; no single direction) at 10 µM; AID 493222;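 further: parental cells lack the transporter so any hit is non-specific; ratio is peak minus trough fluorescence over baseline after EC90 choline challenge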
Hits are given with their value; . = inactive; / = no result given.

SMILES	CHT PAM	MEKK2mut PB1 HTS	MEKK2wt PB1 HTS	CHT block	SUMO Mot1 rescue	MEKK3 PB1 HTS	CHT block conf	HEK293 MPD ctr
Cc1onc(-c2ccc(Cl)cc2)c1-c1ccnc(SCC(=O)Nc2cc(Cl)cc(Cl)c2)n1	.	.	.	.	.	.	/	/
Cc1ccc(-c2nc(-c3ccncc3)no2)cc1C	.	.	.	.	.	.	/	/
O=C(COc1ccccc1)NNC(=O)COc1ccc([N+](=O)[O-])cc1	.	.	.	.	.	.	/	/
O=C(COC(=O)c1ccc2ccccc2c1O)NCC(F)(F)F	.	.	.	.	.	.	/	/
c1ccc(Cn2ccnc2SCc2nnc(-c3ccccc3)o2)cc1	.	.	.	-6.1	.	.	63%	.
CCOC(=O)c1cnc2c(Cl)cccc2c1NCCN1CCOCC1	.	.	.	-5.8	.	.	.	2.8
O=C(CCl)Nc1ccc(Oc2cnc3ccccc3n2)cc1	.	.	.	.	.	.	/	/
CCOC(=O)CSc1nnc(CNc2ccccc2Cl)n1-c1ccccc1	.	.	.	-5.3	.	.	.	.
CCC12CN3CC(CC)(CN(C1)C3c1c(O)ccc3ccccc13)C2=O (configuration not stated)	/	.	.	/	/	.	/	/
CCCN1CCN(C(=O)CS(=O)(=O)Cc2nc(-c3cccc(OC)c3)oc2C)CC1	.	.	.	.	.	.	/	/
Cc1c(CN(C)C(=O)CSc2nc(-c3ccco3)cc(C(F)(F)F)n2)cnn1C	.	.	.	-7	.	.	69%	-8.6
CCOC(=O)c1ccccc1Oc1c(F)c(F)nc(NCCO)c1F	.	.	.	-5.5	.	.	55%	.
CCOc1nc(-c2ccccc2)ncc1Oc1ccccc1	.	/	/	-5	.	/	.	.
CCOC(=O)c1c(NC(=O)CCN2C(=O)c3cccc([N+](=O)[O-])c3C2=O)sc(C(=O)OC(C)C)c1C	.	.	.	-7.5	.	.	70%	.
CC1=C(C)CC2(SC1)C(=O)N(c1ccccc1)N=C2N (configuration not stated)	.	.	.	.	.	.	/	/
COCCNc1c2c(nc3c(-c4ccccc4)c(C)nn13)CCCC2	.	.	.	-9	.	.	66%	.
O=C(c1cc2c([nH]c1=O)CCCC2)N1CCc2c([nH]c3ccccc23)C1c1ccccc1F (configuration not stated)	.	.	.	-12	/	.	30%	.
CCCn1c(CN2CCN(c3cccc(Cl)c3)CC2)nc2c1c(=O)n(C)c(=O)n2C	.	.	.	-11.1	.	.	-12.7%	.
CNc1oc(Cc2cccc3ccccc23)nc1C#N	.	.	.	-6.9	.	.	56%	.
COC(=O)C(C)Oc1ccc2c3c(c(=O)oc2c1)CCCCC3 (configuration not stated)	.	.	.	-5.2	.	.	.	.
CCCCCOc1ccc(C2NC(=O)NC2=O)cc1 (configuration not stated)	.	.	.	.	.	.	/	/
Cc1ccc[n+](CC(=O)c2ccc(Br)cc2)c1C	.	.	.	-9.7	.	.	39%	.
Cc1cccc(C2c3[nH]c4ccccc4c3CCN2C(=O)c2cc3c([nH]c2=O)CCCC3)n1 (configuration not stated)	.	.	.	-9.6	.	.	9.3%	.
Cc1[nH]n(-c2cccc(Cl)c2)c(=O)c1-c1ccccc1	.	.	.	-6.12	.	.	67.5%	.
CSc1ccc(C(=O)C2CCCN(C(=O)c3ccsc3)C2)cc1 (configuration not stated)	.	.	.	-5.2	.	.	69%	.
SMILES	CHT PAM	MEKK2mut PB1 HTS	MEKK2wt PB1 HTS	CHT block	SUMO Mot1 rescue	MEKK3 PB1 HTS	CHT block conf	HEK293 MPD ctr
O=C(COc1ccc(S(=O)(=O)N2CCOCC2)cc1)NCCN1CCOCC1	.	.	.	.	.	.	/	/
Cc1ccc(C(=O)N/C(=C\c2ccccc2)C(=O)NCc2cccnc2)cc1	.	.	.	.	.	.	/	/
COc1cc(C(=O)OC2CSCC2NC(=O)c2ccccc2)cc(OC)c1OC (configuration not stated)	.	.	.	.	.	.	/	/
Cc1ccc(CN(C)C(=O)CN2C(=O)NC(c3ccccc3)(c3ccccc3)C2=O)c(C)c1	/	/	/	/	.	/	/	/
CCOC(=O)c1sc(NC(=O)CCN2CCN(C)CC2)c(C(=O)OCC)c1C	.	.	.	-5.3	.	.	47%	.
Cc1c(Cl)cccc1NC(=S)NC1CCN(Cc2ccccc2)CC1	.	.	.	.	.	.	/	/
CCNc1cc(=O)n(C)c(=O)n1C	.	.	.	.	.	.	/	/
COc1ccc2c(c1)c(C(O)CN1CCC(Cc3ccccc3)CC1)c(C)n2C (configuration not stated)	.	/	/	-11	/	/	22%	.
CC(C)(C)n1nc2c(c1NC(=O)c1ccc(F)c(F)c1)CS(=O)(=O)C2	.	.	.	.	.	.	/	/
Cc1cc(NS(=O)(=O)c2ccc(NC(=O)c3ccccc3F)cc2)no1	/	/	/	/	.	/	/	/
CC1=C(C(=O)Nc2cccc(C(=O)NC3CCCCC3C)c2)SCCO1 (configuration not stated)	.	.	.	.	.	.	46%	.
CCCCCc1nc2sc3c(c2c(=O)n1NC(=O)c1ccc([N+](=O)[O-])cc1)CC(C)(C)OC3	.	.	.	-12.2	.	.	28.3%	.
O=c1c2c(C(F)(F)F)cc(C(F)(F)F)nc2[nH]n1-c1ccccc1	.	.	.	-6.1	.	.	46%	.
Cn1c2c(c3ccccc31)CCN1CCC[C@]21c1ccccc1	.	.	.	-5.1	.	.	.	.
O=C(Cc1ccc(Cl)cc1)NNC(=S)NC(=O)c1cccs1	.	.	.	-5.2	.	.	.	.
Cc1cccc(-c2noc(-c3cc4ccccc4oc3=O)n2)c1	.	.	.	.	/	.	/	/
CC(C)(C)OC(=O)N[C@@H](Cc1ccccc1)[C@H](O)c1ccco1	.	.	.	.	.	.	/	/
Cc1nnc(SCc2ccc(F)cc2)n1NC/C=C/c1ccccc1	.	.	.	-7.1	.	.	.	.
Cc1nc(N)nc(C)c1Cc1ccccc1	.	.	.	.	.	.	/	/
CCCCn1nc2cc(C(=O)NC3CCc4ccccc43)ccc2c1OCC (configuration not stated)	.	.	.	-5.5	.	.	34%	.
